The list is not random: actives were taken first. Their share in the collection is about 4.6%.
HTT-AS act = activates huntingtin-antisense promoter activity | HEK293 HTT-AS promoter firefly luciferase reporter, 24 h; response scale: percent change from vehicle, -100% = no light | Potency, µM (titrated, usually from 57.5 µM), most hits filed as activators | 48,000 compounds, 0.24% hits; further: nearly all actives have a fitted effect of over 55% in size
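HEK293 Fluc reporter, 2,500 cells/well, 24 h pre-culture; cpds up to 57.5 uM final, 24 h 37 degrees C; Dual-Glo, 10 min RT; normalized vehicle = 0%, zero RLU = -100%.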
HTT promoter inh = inhibitors of huntingtin promoter activity. HEK293 HTT promoter firefly luciferase reporter, 24 h. Potency, µM (top dose mostly 57.5 µM), usual class: inhibitors. 48,000 compounds, 0.93% hits. AID 1508623; further: nearly all actives have a fitted effect of over 50% in size
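HEK293 cells carrying firefly luciferase reporters were seeded at 2,500 per well in Opti-MEM and cultured for 24 h. They were then treated with compounds at up to 57.5 uM final for 24 h at 37 degrees C before Dual-Glo luminescence readout.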
NTMT1 inh = inhibitors of human N-terminal methyltransferase NTMT1. Potency, µM (titrated, usually from 114 µM), actives largely listed as inhibitors. NTMT1 MTase-Glo SAH luminescence, purified enzyme. Q9BV86. AID 1645870. 59,000 compounds, 2.5% hits; further: nearly all actives have a fitted effect of over 65% in size
Target sequence (Q9BV86 whole entry, looked up): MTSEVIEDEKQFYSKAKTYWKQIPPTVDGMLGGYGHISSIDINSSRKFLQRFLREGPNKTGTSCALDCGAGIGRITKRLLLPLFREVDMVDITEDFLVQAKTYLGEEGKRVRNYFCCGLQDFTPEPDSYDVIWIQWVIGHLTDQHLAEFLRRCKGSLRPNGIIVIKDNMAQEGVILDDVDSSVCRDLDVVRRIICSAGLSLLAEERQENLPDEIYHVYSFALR
GPR32 ag = agonists of human resolvin D1 receptor DRV1 (GPR32) | CHO-K1 GPR32 beta-arrestin PathHunter luminescence, 90 min; zero percent set by DMSO-only wells | O75388 | 48,000 compounds, 2.5% hits | activation, % at 76.9 µM;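 active means activation of at least 60% and not above a set upper limit, about 1 call in 100 departs from these limits; inconclusive means activation of 40% to 60%, or above that upper limit; inactive means activation under 40%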
Target sequence (O75388 whole entry, looked up): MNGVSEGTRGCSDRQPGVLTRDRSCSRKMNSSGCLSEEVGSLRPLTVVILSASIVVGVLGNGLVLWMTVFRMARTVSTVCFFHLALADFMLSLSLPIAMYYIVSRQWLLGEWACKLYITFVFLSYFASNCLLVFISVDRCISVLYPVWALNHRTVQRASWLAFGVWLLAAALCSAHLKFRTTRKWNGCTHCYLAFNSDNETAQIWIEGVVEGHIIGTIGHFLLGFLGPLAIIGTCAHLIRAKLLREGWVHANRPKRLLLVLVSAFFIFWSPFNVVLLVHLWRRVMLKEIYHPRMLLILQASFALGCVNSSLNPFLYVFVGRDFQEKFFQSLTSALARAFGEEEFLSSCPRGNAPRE
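PathHunter enzyme-fragment complementation, CHO-K1 GPR32 stable line; 2,500 cells/well, overnight attach; cpd 90 min 37 °C 5% CO2; detection reagent 1 h RT; chemiluminescence. DMSO = EC0.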
A number is an active result; . = inactive; ? = inconclusive; / = not tested or not shown; ! = not confirmed by another sample; [ ] = dose if it differs, or a comment. Unless noted, the call rests on the fitted dose curve; in most records, active means well fitted curve in the direction sought with a large enough effect; inconclusive means small, poorly fitted or top-dose-only effect, or another doubt; inactive means no such curve, though single readings can be large; an effect the other way counts as inactive or inconclusive.

SMILES	HTT-AS act	HTT promoter inh	NTMT1 inh	GPR32 ag
Nc1n[n+]([O-])c2ccccc2[n+]1[O-]	/	/	.	/
O=C(Nc1ccc(C(=O)Nc2nccs2)cc1)c1ccc2ccccc2c1	/	/	.	/
CCc1ccc(-c2cc3c(N4CCN(c5ccccc5)CC4)nccn3n2)cc1	.	.	79µM	.
COC(=O)Nc1nc2ccc(C(=O)c3cccs3)cc2[nH]1	.	.	28µM!	.
CC(CC1c2ccccc2CCc2ccccc21)CN(C)C (stereo not given)	.	.	13µM	.
CN1CCN(c2nn3c(=O)c4ccccc4nc3s2)CC1	/	/	.	/
Cc1nc(-c2ccc(OCC(C)C)c(C#N)c2)sc1C(=O)O	.	5µM!	?	.
COc1ccc(C)cc1NC(=O)Cn1c(=O)cc(C)c2c(C)nn(C)c21	.	2µM	.	.
COc1cc(Cl)c(NC(=O)CN(C)S(=O)(=O)c2ccc3c(c2)CCCC(=O)N3)c(OC)c1	.	?	.	67
Cc1ccccc1-c1noc(-c2cc3ccccc3oc2=O)n1	2.5µM	.	.	.
CC(C)(C)COc1ccc(-n2cc(C(=O)O)cn2)cc1C#N	.	?	?	/
Fc1ccc(-c2ccc(Nc3nc(-c4ccncc4)nc4ccccc34)cc2F)cc1	/	/	.	/
COc1ccc(C(=O)NC(c2ccccc2Cl)c2cc(Cl)c3cccnc3c2O)cc1 (stereo not given)	.	8.9µM	.	.
CCC(Cc1ccccc1)NC(=O)Cn1nc(C)n2c(cc3occc32)c1=O (stereo not given)	.	.	89µM	.
CCC(=O)N1c2ccccc2CC1C(=O)NCCCN1CCN(c2ccc(F)cc2)CC1 (stereo not given)	.	.	89µM	.
Cn1ccc2c(OCC(=O)Nc3ccc([N+](=O)[O-])cc3)cccc2c1=O	.	.	.	.
Cc1ccc(OCCn2c(CCNC(=O)c3cccc4[nH]ccc34)nc3ccccc32)cc1	/	/	.	/
COc1ccc(Cl)c(Nc2ncnc3cc(OCC4CCN(C)CC4)c(OC)cc23)c1	/	/	28µM	/
Cc1ccc(C(=O)Nc2ccc3oc(-c4ccccc4C)nc3c2)cc1	.	.	.	76
COc1ccc(Cl)cc1NC(=O)COC(=O)CC(C)(C)CC1=NS(=O)(=O)c2ccccc2N1	.	?	.	.
Cc1cccc(NC(=O)c2c(NC(=O)C(F)(F)F)sc3c2CCCCC3)c1	.	2µM	10µM	.
Cc1ccc2nc(-c3ccc(Cl)s3)c(Nc3ccc4c(c3)OCCO4)n2c1	4.5µM	.	?	.
CN1CCN(CCCN2c3ccccc3Sc3ccc(C(F)(F)F)cc32)CC1	.	?	?	64!
Cc1cc2oc(C(=O)Nc3ccc(S(=O)(=O)Nc4ncccn4)cc3)cc(=O)c2cc1C	.	.	.	.
Oc1ccc(NCc2ccccc2OCc2ccccc2Cl)cc1	.	.	45µM	.
SMILES	HTT-AS act	HTT promoter inh	NTMT1 inh	GPR32 ag
CC(NCCCc1cccc(C(F)(F)F)c1)c1cccc2ccccc12 (stereo not given)	/	/	.	/
CCOC(=O)c1cnc2ccc(-c3cncc(NS(=O)(=O)c4ccccc4)c3)cn12	/	/	28µM	/
CC1CCN(CCNC(=O)c2ccc(Cn3c(SCc4ccccc4)nc4cccnc43)cc2)CC1	.	.	?	.
CCO[C@H](Cc1ccc(OCCc2ccc(OS(C)(=O)=O)cc2)cc1)C(=O)O	.	.	.	76
c1ccc2[nH]c(-c3cscn3)nc2c1	19µM!	.	?	.
c1ccc(C(OC2CCN(CCCc3nn[nH]n3)CC2)c2ccccc2)cc1	/	/	.	/
Nc1ncnc2ccccc12	.	.	.	/
CCCc1ccc(C2Sc3ccccc3NC3=C2C(=O)c2ccccc23)cc1 (stereo not given)	.	32µM	.	.
Clc1ncoc1-c1c[nH]c2ccccc12	/	/	.	/
CCOc1ccc(NC(=O)N2CCN(Cc3cc(=O)n4nc(-c5ccc(OC)cc5)sc4n3)CC2)cc1	.	.	.	.
CCOC(=O)c1ccc(NC(=O)COc2cccc3c(=O)n(C)ccc23)cc1	.	?	.	69
COc1ccc(N(Cc2ccccc2)C(=O)c2nc(SC)ncc2Cl)cc1	.	20µM	.	.
CCC1Oc2ccccc2N(CC(=O)NCc2ccc(C)cc2)C1=O (stereo not given)	?	.	.	.
Cc1nn(C(=O)c2ccccc2)c(C)c1Sc1ccc(Cl)cc1	.	?	.	107
CCCn1ccc2c(OCC(=O)NCc3ccccc3Cl)cccc2c1=O	.	.	.	69
Cc1cccc(C(=O)NCCc2sc(-c3ccccc3)nc2C)c1	.	.	?	78
COc1cccc(O)c1CNc1ccc(S(=O)(=O)Nc2nccs2)cc1	/	/	.	/
O=C(Nc1ccc([S+](=O)([O-])Nc2nccs2)cc1)C1CCNCC1	/	/	.	/
COc1ccc(NS(=O)(=O)c2ccc(NS(=O)(=O)c3ccc4c(c3)OCCO4)cc2)cc1	.	.	.	68
CN1C(=O)c2ccccc2Sc2ccc(NC(=O)N3CCN(c4ccc(F)cc4)CC3)cc21	.	28µM	.	.
COc1cccc(CNC(=O)CN(c2ccc(C(C)C)cc2)S(=O)(=O)c2c(C)n[nH]c2C)c1	.	.	.	71
CCN(CCCNC(=O)c1cc2cc3ccc(OC)cc3nc2s1)c1cccc(C)c1	.	.	79µM	?
CCc1cc(C(N)=O)ccc1-n1nc(C(C)C)c2c(-n3cnc(-c4cnn(C)c4)c3)ccnc21	/	/	.	/
Cc1ccc(Cl)cc1NC(=O)COC(=O)CC(C)(C)CC1=NS(=O)(=O)c2ccccc2N1	.	?	.	?
CCOC(=O)c1c(-c2ccccc2)oc2ccc(NS(=O)(=O)c3ccccc3)cc12	/	/	/	.
O=C(NCCCCc1ccccc1)C1CCN(c2nc(-c3ccc(Br)cc3)cs2)CC1	/	/	.	/
